Test results published in the supplement of paper PMC4962491.
± gives the standard deviation of the averaged measurements.

Tested on: FaDu
Test: mitochondrial oxygen consumption rate normalised to cell number, Z score vs plate DMSO wells; higher = higher oxygen consumption (negative = OCR reduction)
Details: treatment time 24 h, assay medium: 5 mM glucose, 5 mM pyruvate, 4 mM glutamine
Description: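 Secondary screen: FaDu cells were incubated 24 h with the top 130 primary hits at 0.08, 0.4, 2 or 10 uM. Mitochondrial-specific OCR (basal minus antimycin A) was measured on a Seahorse XF96 in medium with 5 mM glucose, 5 mM pyruvate and 4 mM glutamine and normalised to Hoechst cell number. OCR score = (OCR - mean of plate DMSO wells) / SD of plate DMSO wells. Three repeats.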
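Also: compound exposure in DMEM (4 mM L-glutamine, 5 mM glucose), antimycin A injected at 2 µM after the basal reading and its residual OCR subtracted from basal.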

| SMILES | mitochondrial oxygen consumption rate normalised (0.08 µM) | mitochondrial oxygen consumption rate normalised (0.4 µM) | mitochondrial oxygen consumption rate normalised (2 µM) | mitochondrial oxygen consumption rate normalised (10 µM) |
| --- | --- | --- | --- | --- |
| CCN(CC)CCCC(C)Nc1ccnc2cc(Cl)ccc12 (stereo not given) | 0.223 ± 1.1 | 1.56 ± 0.35 | -0.792 ± 0.8 | 0.482 ± 1.1 |
| Nc1c2ccccc2nc2ccccc12 | -1.04 ± 0.95 | -0.393 ± 0.47 | -2.4 ± 0.075 | -9.41 ± 0.65 |
| COc1ccc2cc3[n+](cc2c1OC)CCc1cc2c(cc1-3)OCO2 | -0.246 ± 0.98 | -0.535 ± 0.76 | -6.29 ± 0.22 | -13.55 ± 0.13 |
| CCCCCCc1ccc(O)cc1O.Nc1c2ccccc2nc2ccccc12 | -0.393 ± 1.3 | -0.59 ± 2.2 | -2.14 ± 1.1 | -6.38 ± 0.68 |
| N=C(NCCCCCCNC(=N)NC(=N)Nc1ccc(Cl)cc1)NC(=N)Nc1ccc(Cl)cc1 | 0.00962 ± 0.9 | 1.64 ± 0.46 | -0.184 ± 0.7 | -7.98 ± 0.44 |
| O=C(O[C@H]1CN2CCC1CC2)N1CCc2ccccc2[C@@H]1c1ccccc1 | 1.08 ± 2.1 | 0.729 ± 0.44 | 0.566 ± 1.2 | -0.974 ± 1.9 |
| CO[C@@]12[C@H](COC(N)=O)C3=C(C(=O)C(C)=C(N)C3=O)N1C[C@@H]1N[C@@H]12 | -0.603 ± 0.39 | 1.96 ± 0.85 | -1.73 ± 1.2 | -3.99 ± 1.3 |
| CN(C)c1ccc2nc3ccc(=[N+](C)C)cc-3sc2c1 | 0.933 ± 1.1 | 1.47 ± 0.68 | -2.4 ± 1.5 | -2.94 ± 3.9 |
| CC(COc1ccccc1)NC(C)C(O)c1ccc(O)cc1 (stereo not given) | 0.276 ± 1.4 | 1.57 ± 0.3 | 0.21 ± 1.1 | 0.099 ± 1 |
| CCCCCC(=O)O[C@]1(C(C)=O)CC[C@H]2[C@@H]3CCC4=CC(=O)CC[C@]4(C)[C@H]3CC[C@@]21C | 0.448 ± 1.4 | 0.998 ± 0.5 | 0.00301 ± 1.9 | -3.48 ± 1.8 |
